# Reference: article PMC7862700, “An all-to-all approach to the identification of sequence-specific readers for epigenetic DNA modifications on cytosine”
# Assays:
# Experiment in all cases: DAPPL (digital affinity profiling via proximity ligation, sequencing); 10 mM Tris-HCl pH 7.5, 50 mM NaCl, 1 mM DTT, 4% glycerol, room temperature, 30 min; GST-TFs on glutathione beads, 16-mer random dsDNA library, 0.1% formaldehyde crosslink after washing; high values mean tight binding
# Conditions in all cases: protein: recombinant; tags: N-terminal GST; dsDNA, one strand shown
# [1] = molecular target: T1, ERF (Homo sapiens, UniProt P50548 1-548)
# T1 sequence: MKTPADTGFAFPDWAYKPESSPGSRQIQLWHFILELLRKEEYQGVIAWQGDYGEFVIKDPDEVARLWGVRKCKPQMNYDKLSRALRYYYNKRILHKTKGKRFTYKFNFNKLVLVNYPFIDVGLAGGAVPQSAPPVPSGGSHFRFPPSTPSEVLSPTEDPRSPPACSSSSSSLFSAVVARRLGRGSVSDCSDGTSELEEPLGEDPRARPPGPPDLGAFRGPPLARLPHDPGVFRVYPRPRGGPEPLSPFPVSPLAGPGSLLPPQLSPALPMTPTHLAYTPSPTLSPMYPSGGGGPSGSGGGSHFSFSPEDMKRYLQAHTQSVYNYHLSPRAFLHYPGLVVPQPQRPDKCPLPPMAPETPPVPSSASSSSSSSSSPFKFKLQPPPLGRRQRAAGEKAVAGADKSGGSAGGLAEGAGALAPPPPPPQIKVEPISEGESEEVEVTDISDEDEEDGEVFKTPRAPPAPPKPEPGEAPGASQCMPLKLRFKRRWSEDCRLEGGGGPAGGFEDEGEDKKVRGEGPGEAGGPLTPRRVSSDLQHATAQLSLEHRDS
# Summary of the method: (§1)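 GST fusions of human transcription factors were expressed in yeast and captured with glutathione beads. Once given DNA barcodes and pooled alongside a tag-only sample, they were incubated for 30 min at room temperature with 200 nmole of a random double-stranded 16-mer DNA library in Tris/NaCl/DTT/glycerol buffer, then washed, crosslinked (0.1% formaldehyde), proximity-ligated, PCR-amplified and sequenced on an Illumina NextSeq500. The binding signal of each hexamer is its read frequency for a factor divided by its frequency for the tag-only sample.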
# [2] = molecular target: T2, ETV3L (Homo sapiens, UniProt Q6ZN32 1-361)
# T2 sequence: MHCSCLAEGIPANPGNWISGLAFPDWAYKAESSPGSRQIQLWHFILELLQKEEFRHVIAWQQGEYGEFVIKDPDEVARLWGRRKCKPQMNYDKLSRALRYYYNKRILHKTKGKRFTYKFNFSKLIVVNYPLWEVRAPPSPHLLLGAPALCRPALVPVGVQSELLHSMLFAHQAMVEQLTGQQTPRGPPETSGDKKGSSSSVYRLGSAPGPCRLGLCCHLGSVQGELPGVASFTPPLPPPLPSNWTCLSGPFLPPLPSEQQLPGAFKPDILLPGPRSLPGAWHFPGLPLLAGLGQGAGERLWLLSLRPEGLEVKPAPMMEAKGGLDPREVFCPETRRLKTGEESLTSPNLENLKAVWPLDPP
# Summary of the method: as §1
# [3] = molecular target: T3, ETS2 (Homo sapiens, UniProt P15036 1-469)
# T3 sequence: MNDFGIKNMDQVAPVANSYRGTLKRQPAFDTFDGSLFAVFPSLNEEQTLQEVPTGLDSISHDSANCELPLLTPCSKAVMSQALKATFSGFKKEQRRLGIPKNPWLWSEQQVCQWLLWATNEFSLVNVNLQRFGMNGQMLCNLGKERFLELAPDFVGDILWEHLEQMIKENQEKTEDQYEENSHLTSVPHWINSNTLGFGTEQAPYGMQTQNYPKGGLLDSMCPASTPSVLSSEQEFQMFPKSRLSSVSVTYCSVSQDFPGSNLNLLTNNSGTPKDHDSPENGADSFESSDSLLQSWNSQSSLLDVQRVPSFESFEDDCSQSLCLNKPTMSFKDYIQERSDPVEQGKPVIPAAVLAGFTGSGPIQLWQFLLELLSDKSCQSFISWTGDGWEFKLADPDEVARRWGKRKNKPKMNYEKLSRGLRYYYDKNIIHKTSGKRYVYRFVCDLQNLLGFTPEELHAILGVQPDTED
# Summary of the method: as §1
# [4] = molecular target: T4, SPDEF (Homo sapiens, UniProt O95238 1-335)
# T4 sequence: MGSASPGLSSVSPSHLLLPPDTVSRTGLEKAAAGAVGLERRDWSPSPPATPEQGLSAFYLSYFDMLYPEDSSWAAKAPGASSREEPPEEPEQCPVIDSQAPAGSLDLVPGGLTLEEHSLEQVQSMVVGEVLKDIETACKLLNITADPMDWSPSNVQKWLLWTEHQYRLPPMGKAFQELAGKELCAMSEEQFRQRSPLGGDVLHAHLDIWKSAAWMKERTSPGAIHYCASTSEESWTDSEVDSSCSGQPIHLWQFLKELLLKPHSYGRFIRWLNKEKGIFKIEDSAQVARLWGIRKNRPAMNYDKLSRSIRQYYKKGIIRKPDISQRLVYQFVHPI
# Summary of the method: as §1
# [5] = molecular target: T5, ETV7 (Homo sapiens, UniProt Q9Y603 1-341)
# T5 sequence: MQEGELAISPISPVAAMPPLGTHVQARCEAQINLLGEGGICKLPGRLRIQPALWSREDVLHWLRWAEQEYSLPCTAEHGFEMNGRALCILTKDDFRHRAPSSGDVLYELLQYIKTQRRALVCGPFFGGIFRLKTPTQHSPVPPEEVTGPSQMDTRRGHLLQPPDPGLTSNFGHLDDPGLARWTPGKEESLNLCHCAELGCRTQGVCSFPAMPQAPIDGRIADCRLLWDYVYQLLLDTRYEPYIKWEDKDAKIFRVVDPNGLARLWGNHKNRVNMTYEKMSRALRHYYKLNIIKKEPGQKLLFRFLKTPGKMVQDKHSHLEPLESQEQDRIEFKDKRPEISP
# Summary of the method: as §1
# [6] = molecular target: T6, ELF5 (Homo sapiens, UniProt Q9UKW6-2 1-255)
# T6 sequence: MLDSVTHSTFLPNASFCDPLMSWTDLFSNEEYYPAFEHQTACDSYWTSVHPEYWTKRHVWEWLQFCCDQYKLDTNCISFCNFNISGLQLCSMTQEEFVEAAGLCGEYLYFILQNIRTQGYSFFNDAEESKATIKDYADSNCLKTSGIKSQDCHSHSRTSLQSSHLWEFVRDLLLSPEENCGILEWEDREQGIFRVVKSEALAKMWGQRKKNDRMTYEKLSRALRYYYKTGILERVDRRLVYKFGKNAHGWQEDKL
# Summary of the method: as §1
# [7] = molecular target: T7, ETV3 (Homo sapiens, UniProt P41162-2 1-143)
# T7 sequence: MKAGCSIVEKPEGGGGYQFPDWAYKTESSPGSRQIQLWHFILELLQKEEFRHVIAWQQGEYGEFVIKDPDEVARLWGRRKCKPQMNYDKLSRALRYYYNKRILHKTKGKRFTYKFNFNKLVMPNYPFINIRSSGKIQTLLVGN
# Summary of the method: as §1
# [8] = molecular target: ETV6 (Homo sapiens, UniProt P41212 1-452)
# Summary of the method: as §1
# ETV6, sequence (P41212 whole entry): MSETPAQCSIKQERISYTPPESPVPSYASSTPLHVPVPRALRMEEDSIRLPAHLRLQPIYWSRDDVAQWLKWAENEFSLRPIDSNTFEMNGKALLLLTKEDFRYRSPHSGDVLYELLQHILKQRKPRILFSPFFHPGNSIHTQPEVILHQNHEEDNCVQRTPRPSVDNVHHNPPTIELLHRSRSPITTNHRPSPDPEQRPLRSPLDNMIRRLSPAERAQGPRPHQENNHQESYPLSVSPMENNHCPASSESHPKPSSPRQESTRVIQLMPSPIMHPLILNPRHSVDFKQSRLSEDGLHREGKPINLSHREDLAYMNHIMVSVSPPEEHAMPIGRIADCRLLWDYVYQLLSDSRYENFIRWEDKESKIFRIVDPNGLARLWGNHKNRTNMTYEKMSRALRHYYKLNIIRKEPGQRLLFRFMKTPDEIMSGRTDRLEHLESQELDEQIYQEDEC
Sequence,binding signal [1],binding signal [2],binding signal [3],binding signal [4],binding signal [5],binding signal [6],binding signal [7],binding signal [8]
TGATCT,"1.35 fold enrichment (6-mer frequency, TF over GST control)","1.1 fold enrichment (6-mer frequency, TF over GST control)","1.31 fold enrichment (6-mer frequency, TF over GST control)","1.23 fold enrichment (6-mer frequency, TF over GST control)","1.11 fold enrichment (6-mer frequency, TF over GST control)","1.22 fold enrichment (6-mer frequency, TF over GST control)","1.25 fold enrichment (6-mer frequency, TF over GST control)","1.06 fold enrichment (6-mer frequency, TF over GST control)"
ACTCTT,"1.31 fold enrichment (6-mer frequency, TF over GST control)","1.27 fold enrichment (6-mer frequency, TF over GST control)","1.15 fold enrichment (6-mer frequency, TF over GST control)","1.18 fold enrichment (6-mer frequency, TF over GST control)","1.29 fold enrichment (6-mer frequency, TF over GST control)","1.34 fold enrichment (6-mer frequency, TF over GST control)","1.25 fold enrichment (6-mer frequency, TF over GST control)","1.25 fold enrichment (6-mer frequency, TF over GST control)"
CTGAAT,"1.47 fold enrichment (6-mer frequency, TF over GST control)","1.32 fold enrichment (6-mer frequency, TF over GST control)","1.32 fold enrichment (6-mer frequency, TF over GST control)","1.53 fold enrichment (6-mer frequency, TF over GST control)","1.17 fold enrichment (6-mer frequency, TF over GST control)","1.18 fold enrichment (6-mer frequency, TF over GST control)","1.29 fold enrichment (6-mer frequency, TF over GST control)","1.22 fold enrichment (6-mer frequency, TF over GST control)"
TCCATA,"1.37 fold enrichment (6-mer frequency, TF over GST control)","1.27 fold enrichment (6-mer frequency, TF over GST control)","1.25 fold enrichment (6-mer frequency, TF over GST control)","1.27 fold enrichment (6-mer frequency, TF over GST control)","1.14 fold enrichment (6-mer frequency, TF over GST control)","1.22 fold enrichment (6-mer frequency, TF over GST control)","1.22 fold enrichment (6-mer frequency, TF over GST control)","1.27 fold enrichment (6-mer frequency, TF over GST control)"
TTTGAC,"1.49 fold enrichment (6-mer frequency, TF over GST control)","1.35 fold enrichment (6-mer frequency, TF over GST control)","1.33 fold enrichment (6-mer frequency, TF over GST control)","1.48 fold enrichment (6-mer frequency, TF over GST control)","1.58 fold enrichment (6-mer frequency, TF over GST control)","1.34 fold enrichment (6-mer frequency, TF over GST control)","1.38 fold enrichment (6-mer frequency, TF over GST control)","1.4 fold enrichment (6-mer frequency, TF over GST control)"
AGCTTA,"1.2 fold enrichment (6-mer frequency, TF over GST control)","1.08 fold enrichment (6-mer frequency, TF over GST control)","1.15 fold enrichment (6-mer frequency, TF over GST control)","1.17 fold enrichment (6-mer frequency, TF over GST control)","1.15 fold enrichment (6-mer frequency, TF over GST control)","1.08 fold enrichment (6-mer frequency, TF over GST control)","1.17 fold enrichment (6-mer frequency, TF over GST control)","1.05 fold enrichment (6-mer frequency, TF over GST control)"
CACGTT,"1.36 fold enrichment (6-mer frequency, TF over GST control)","1.21 fold enrichment (6-mer frequency, TF over GST control)","1.3 fold enrichment (6-mer frequency, TF over GST control)","1.18 fold enrichment (6-mer frequency, TF over GST control)","1.35 fold enrichment (6-mer frequency, TF over GST control)","1.12 fold enrichment (6-mer frequency, TF over GST control)","1.19 fold enrichment (6-mer frequency, TF over GST control)","1.27 fold enrichment (6-mer frequency, TF over GST control)"
ACCGAC,"1.29 fold enrichment (6-mer frequency, TF over GST control)","1.44 fold enrichment (6-mer frequency, TF over GST control)","1.38 fold enrichment (6-mer frequency, TF over GST control)","1.37 fold enrichment (6-mer frequency, TF over GST control)","1.25 fold enrichment (6-mer frequency, TF over GST control)","1.25 fold enrichment (6-mer frequency, TF over GST control)","1.27 fold enrichment (6-mer frequency, TF over GST control)","1.41 fold enrichment (6-mer frequency, TF over GST control)"
